In PubChem BioAssay (NCATS):
Inconclusive results are not listed. A call without a number means that no potency is given here. Calls of active or inactive are those of the source. Unless noted, calls come from the whole dose curve.

Experiments:
[1] = qHTS for Inhibitors of the Functional Ribonucleoprotein Complex (vRNP) of Lassa (LASV) Arenavirus: LASV Primary Screen - GLuc reporter signal (AID 1347082; calls by dose curve; tested in HEK293 reporter line; note: nearly all actives have a fitted effect of over 60% in size; note: potency is the fitted concentration of half-maximal effect)
[2] = qHTS for Inhibitors of the Functional Ribonucleoprotein Complex (vRNP) of Lassa (LASV) Arenavirus: Viability assay - alamar blue signal for LASV Primary Screen (AID 1347083; calls by dose curve; tested in HEK293 reporter line; note: series mostly up to about 57 µM; nearly all actives have a fitted effect of over 80% in size)
[3] = molecular target: Nucleoprotein (Lymphocytic choriomeningitis virus (strain Armstrong)) (UniProt P09992); test: qHTS for Inhibitors of the Functional Ribonucleoprotein Complex (vRNP) of Lymphocytic Choriomeningitis Arenaviruses (LCMV): LCMV Primary Screen - GLuc reporter signal (AID 1347086); note: nearly all actives have a fitted effect of over 70% in size; note: potency is the fitted concentration of half-maximal effect
Nucleoprotein (Lymphocytic choriomeningitis virus (strain Armstrong)), sequence (P09992 whole entry, looked up): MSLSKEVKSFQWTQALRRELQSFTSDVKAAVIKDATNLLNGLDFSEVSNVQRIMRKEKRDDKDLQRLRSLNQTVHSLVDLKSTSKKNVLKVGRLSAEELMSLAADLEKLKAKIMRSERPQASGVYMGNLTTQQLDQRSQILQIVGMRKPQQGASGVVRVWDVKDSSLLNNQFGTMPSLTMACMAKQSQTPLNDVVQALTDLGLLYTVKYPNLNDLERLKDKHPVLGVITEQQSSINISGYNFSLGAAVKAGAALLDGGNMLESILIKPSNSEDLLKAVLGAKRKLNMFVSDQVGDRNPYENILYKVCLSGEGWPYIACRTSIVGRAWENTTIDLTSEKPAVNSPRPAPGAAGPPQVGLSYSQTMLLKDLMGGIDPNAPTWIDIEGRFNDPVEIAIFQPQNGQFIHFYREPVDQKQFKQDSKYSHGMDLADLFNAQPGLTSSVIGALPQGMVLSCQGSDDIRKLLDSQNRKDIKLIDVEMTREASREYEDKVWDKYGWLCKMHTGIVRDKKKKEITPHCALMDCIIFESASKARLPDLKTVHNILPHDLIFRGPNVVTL

[4] = qHTS for Inhibitors of the Functional Ribonucleoprotein Complex (vRNP) of Lymphocytic Choriomeningitis Arenaviruses (LCMV): Viability assay - alamar blue signal for LCMV Primary Screen (AID 1347085; calls by dose curve; tested in HEK293 reporter line; note: nearly all actives have a fitted effect of over 80% in size; note: potency is the fitted concentration of half-maximal effect)

SMILES	Potency [1]	Potency [2]	Potency [3]	Potency [4]
COc1cc(N)c(Cl)cc1C(=O)NC1CCN(CCCOc2ccc(F)cc2)CC1OC (stereo unspecified)	inactive	inactive	inactive	–
CN1CCC(Nc2ncc3ncnc(Nc4ccc(F)c(Cl)c4)c3n2)CC1	inactive	–	inactive	inactive
CCOC(=O)c1ccc(C#Cc2ccc3c(c2)C(C)(C)CCS3)nc1	inactive	inactive	inactive	–
O=C(O)c1cccc(-c2noc(-c3ccccc3F)n2)c1	inactive	inactive	inactive	–
CC(CNC1CCCCC1)OC(=O)c1ccccc1 (stereo unspecified)	inactive	inactive	inactive	–
CC(=O)OCC(=O)Nc1cc(C#N)cc(NC(=O)COC(C)=O)c1Cl	inactive	inactive	inactive	inactive
C=C[C@@]1(C)CC(=O)[C@]2(O)[C@@]3(C)[C@@H](O)CCC(C)(C)[C@@H]3[C@H](O)[C@H](OC(C)=O)[C@@]2(C)O1	inactive	inactive	inactive	–
CCCOc1ccc2nc(NC(=O)OC)[nH]c2c1	inactive	–	inactive	0.0172 µM (active)
O=C(CCCN1CCN(c2ccc(F)cc2)CC1)NC1c2ccccc2CSc2ccccc21 (stereo unspecified)	24.3 µM (active)	–	–	inactive
COC(=O)C1=C(C)NC(C)=C(C(=O)OCCCN2CCC(c3ccccc3)(c3ccccc3)CC2)C1c1cccc([N+](=O)[O-])c1 (stereo unspecified)	inactive	inactive	inactive	–
O=C1OC2(c3ccccc31)c1cc(I)c(O)c(I)c1Oc1c2cc(I)c(O)c1I	inactive	inactive	inactive	–
CC(NCCC(c1ccccc1)c1ccccc1)c1ccccc1 (stereo unspecified)	inactive	–	–	inactive
CN1CCC(=C2c3ccccc3CCc3cccnc32)CC1	inactive	inactive	inactive	–
Clc1ccc(Nc2nnc(Cc3ccncc3)c3ccccc23)cc1	inactive	–	inactive	inactive
O=C(Nc1ccc([N+](=O)[O-])cc1Cl)c1cc(Cl)ccc1O	inactive	–	–	inactive
CCOC(=O)[C@H](CCc1ccccc1)N[C@@H](C)C(=O)N(CC(=O)O)C1Cc2ccccc2C1	inactive	–	inactive	inactive
COc1ccc(CCN2CCC(Nc3nc4ccccc4n3Cc3ccc(F)cc3)CC2)cc1	inactive	inactive	inactive	–
CCN(CC)CCOc1ccc(C(O)(Cc2ccc(Cl)cc2)c2ccc(C)cc2)cc1 (stereo unspecified)	inactive	–	inactive	inactive
CCCCOc1ccc(CC(=O)NO)cc1	inactive	–	inactive	inactive
CC(C)c1cc2c(cc1S(=O)(=O)O)[C@@]1(C)CCC[C@@](C)(C(=O)O)[C@@H]1CC2	inactive	inactive	inactive	inactive
c1ccc(CC2=NCCN2)cc1	inactive	inactive	inactive	–
O=S(=O)(O)NC1CCCCC1	inactive	–	inactive	inactive
N[C@@H](Cc1cc(I)c(O)c(I)c1)C(=O)O	inactive	inactive	inactive	–
COC[C@@H](c1ccc(C(F)(F)F)cc1)N1CCN(C2(C)CCN(C(=O)c3c(C)ncnc3C)CC2)C[C@H]1C	inactive	–	–	38.5 µM (active)

SMILES	Potency [1]	Potency [2]	Potency [3]	Potency [4]
O=c1[nH]c2ccccc2n1CCCN1CCN(C(c2ccccc2)c2ccccc2)CC1	inactive	inactive	inactive	–
CCOC(=O)OC(C)OC1=C(C(=O)Nc2ccccn2)N(C)S(=O)(=O)c2ccccc21 (stereo unspecified)	inactive	inactive	inactive	–
COc1ccc(OC(=O)N(CC(=O)O)Cc2ccc(OCCc3nc(-c4ccccc4)oc3C)cc2)cc1	inactive	–	inactive	inactive
CC(=O)N(CC(=O)N(C)C)c1ccccc1	inactive	inactive	inactive	–
CCCCCCCCCCCCCCCC[N+](C)(C)Cc1ccccc1	inactive	–	–	inactive
O=C(CS)Nc1ccccc1	inactive	inactive	inactive	–
COc1ccc2cc3[n+](cc2c1OC)CCc1cc2c(cc1-3)OCO2	27.3 µM (active)	–	19.3 µM (active)	inactive
CC1(C)O[C@@H]2C[C@H]3[C@@H]4CCC5=CC(=O)CC[C@]5(C)[C@@]4(F)[C@@H](O)C[C@]3(C)[C@]2(C(=O)CCl)O1	inactive	inactive	inactive	–
CC/C(=C(/CC)c1ccc(O)cc1)c1ccc(O)cc1	inactive	–	–	inactive
CCC(=O)O[C@]1(C(=O)CCl)[C@@H](C)C[C@H]2[C@@H]3CCC4=CC(=O)C=C[C@]4(C)[C@@]3(F)[C@@H](O)C[C@@]21C	inactive	–	inactive	inactive
Cc1c(C)n(CCN(C)C)c2ccc(C(=O)OCCN(C)C)cc12	inactive	–	inactive	–
O=C(O)c1ccc(OCCCOc2ccc(C(=O)O)cc2)cc1	–	–	inactive	inactive
CCCSS/C(CCO)=C(\C)N(C=O)Cc1cnc(C)nc1N	inactive	–	inactive	–
Nc1c2ccccc2nc2ccccc12	–	–	–	14.1 µM (active)
CO[C@@H]1[C@@H](OC)[C@H](C)[C@@](O)(CC(=O)O)O[C@H]1[C@H](C)[C@H]1O[C@@]2(CC[C@@](C)([C@H]3CC[C@@](C)([C@@H]4O[C@@H]([C@H]5O[C@](C)(O)[C@H](C)C[C@@H]5C)C[C@@H]4OC4C[C@H](OC)[C@@H](OC)[C@H](C)O4)O3)O2)C[C@H](O)[C@H]1C (stereo partly specified)	–	–	0.562 µM (active)	2 µM (active)
Cc1cc2nc3ccc(=[N+](C)C)cc-3sc2cc1N	–	–	6.31 µM (active)	–
CCOC(=O)Nc1ccc(NCc2ccc(F)cc2)nc1N	inactive	–	inactive	inactive
O=C(Nc1ccc(Cl)cc1)Nc1ccc(Cl)c(C(F)(F)F)c1	–	–	–	14.1 µM (active)
C[C@@H]1CN(CCCn2c3ccccc3c3ccccc32)C[C@H](C)N1	inactive	–	inactive	inactive
Clc1ccccc1C(c1ccccc1)(c1ccccc1)n1ccnc1	–	inactive	inactive	inactive
COC(=O)c1nc(Cl)c(Cl)nc1N	–	–	–	inactive
CC[C@]12CCCN3CCc4c(n(c5ccccc45)C(=O)C1)[C@@H]32	inactive	–	7.08 µM (active)	–
O=Cc1ccc(O)c(O)c1O	inactive	–	inactive	inactive
COC(=O)Nc1nc2ccc(S(=O)c3ccccc3)cc2[nH]1 (stereo unspecified)	inactive	–	inactive	–
